# According to PubChem BioAssay AID1159580 (chemical genetic matrix, 2015):
# “And” between values parts separate entries of the source, which are not always exact repeats. Equal values may be shown once. Among all 5,500 compounds or so, about 2,000 (36%) were called active. Roughly 18% stayed inconclusive and do not appear here. The list shows a part of the results. A number with no mark means an inactive call. No stated cut-off is given here; in the data, active means normalized growth mostly below about 0.91 (no sharp cut-off); inconclusive means no clear call, values can overlap the other calls; inactive means mostly above about 0.92.
# Assay: chemical genetic growth profiling, strain panel (AID 1159580);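 further: tested at 20 µM; growth read once vehicle control cultures reached saturation at 30 °C; 1 = growth at the plate median or of vehicle wells; lower values mean less growth of the strain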
# Conditions: S. cerevisiae deletion strains, growth OD
smiles,measurement,setting,value
Cc1cc(NC(=O)C2=C(O)c3ccccc3S(=O)(=O)N2C)no1,normalized growth,"locus YAL021C, strain ccr4, active compounds read low",0.959
same,normalized growth,"locus YAL026C, strain drs2, active compounds read low",0.97
same,normalized growth,"locus YAL030W, strain snc1, active compounds read low",0.969
same,normalized growth,"locus YBL061C, strain skt5, active compounds read low",0.965
same,normalized growth,"locus YBR009C, strain hhf1, active compounds read low",0.961
same,normalized growth,"locus YBR021W, strain FUR4, active compounds read low",1.01
same,normalized growth,"locus YBR023C, strain chs3, active compounds read low",0.967
same,normalized growth,"locus YBR171W, strain sec66, active compounds read low",0.926
same,normalized growth,"locus YBR229C, strain ROT2, active compounds read low",0.991
same,normalized growth,"locus YBR231C, strain swc5, active compounds read low",0.972
same,normalized growth,"locus YBR279W, strain paf1, active compounds read low",0.992
same,normalized growth,"locus YCL011C, strain gbp2, active compounds read low",0.982
same,normalized growth,"locus YCL016C, strain dcc1, active compounds read low",0.968
same,normalized growth,"locus YCL029C, strain bik1, active compounds read low",0.958
same,normalized growth,"locus YCL069W, strain vba3, active compounds read low",0.963
same,normalized growth,"locus YCR088W, strain abp1, active compounds read low",0.964
same,normalized growth,"locus YDL005C, strain med2, active compounds read low",0.984
same,normalized growth,"locus YDL035C, strain GPR1, active compounds read low",0.981
same,normalized growth,"locus YDL040C, strain nat1, active compounds read low",0.964
same,normalized growth,"locus YDL074C, strain BRE1, active compounds read low",1.03
same,normalized growth,"locus YDL101C, strain DUN1, active compounds read low",0.997
same,normalized growth,"locus YDL134C, strain PPH21, active compounds read low",0.995
same,normalized growth,"locus YDL185W, strain tfp1, active compounds read low",0.876 (active)
same,normalized growth,"locus YDL192W, strain arf1, active compounds read low",0.952
same,normalized growth,"locus YDR001C, strain nth1, active compounds read low",0.95
same,normalized growth,"locus YDR069C, strain doa4, active compounds read low",0.99
same,normalized growth,"locus YDR101C, strain arx1, active compounds read low",1.01
same,normalized growth,"locus YDR137W, strain rgp1, active compounds read low",1
same,normalized growth,"locus YDR150W, strain NUM1, active compounds read low",0.975
same,normalized growth,"locus YDR159W, strain sac3, active compounds read low",0.983
same,normalized growth,"locus YDR162C, strain NBP2, active compounds read low",0.961
same,normalized growth,"locus YDR195W, strain ref2",0.965
same,normalized growth,"locus YDR297W, strain sur2, active compounds read low",0.973
same,normalized growth,"locus YDR318W, strain mcm21, active compounds read low",0.966
same,normalized growth,"locus YDR334W, strain swr1, active compounds read low",0.963
same,normalized growth,"locus YDR335W, strain msn5, active compounds read low",0.964
same,normalized growth,"locus YDR388W, active compounds read low",0.945
same,normalized growth,"locus YDR392W, strain spt3, active compounds read low",0.905
same,normalized growth,"locus YDR502C, strain sam2, active compounds read low",0.98
same,normalized growth,"locus YEL003W, strain gim4, active compounds read low",0.959
same,normalized growth,"locus YEL037C, strain rad23, active compounds read low",0.961
same,normalized growth,"locus YEL061C, strain CIN8 (second series), active compounds read low",0.951
same,normalized growth,"locus YEL061C, strain CIN8, active compounds read low",0.977
same,normalized growth,"locus YER015W, strain faa2, active compounds read low",0.98
same,normalized growth,"locus YER016W, strain bim1, active compounds read low",0.946
same,normalized growth,"locus YER110C, active compounds read low",0.937
same,normalized growth,"locus YER111C, strain swi4, active compounds read low",0.962
same,normalized growth,"locus YER155C, strain BEM2 (second series), active compounds read low",0.976
same,normalized growth,"locus YER155C, strain BEM2, active compounds read low",0.975
same,normalized growth,"locus YER167W, strain BCK2, active compounds read low",0.985
same,normalized growth,"locus YFR010W, strain ubp6, active compounds read low",1
same,normalized growth,"locus YGL078C, strain dbp3, active compounds read low",0.965
same,normalized growth,"locus YGL086W, strain mad1, active compounds read low",0.999
same,normalized growth,"locus YGL167C, strain pmr1, active compounds read low",0.978
same,normalized growth,"locus YGL173C, strain kem1, active compounds read low",0.984
same,normalized growth,"locus YGL227W, strain vid30, active compounds read low",0.973
same,normalized growth,"locus YGL240W, strain doc1, active compounds read low",0.995
same,normalized growth,"locus YGL248W, strain PDE1, active compounds read low",0.994
same,normalized growth,"locus YGL253W, strain hxk2, active compounds read low",0.957
same,normalized growth,"locus YGR078C, strain PAC10, active compounds read low",0.995
same,normalized growth,"locus YGR135W, strain pre9, active compounds read low",0.929
same,normalized growth,"locus YGR252W, strain gcn5, active compounds read low",0.998
same,normalized growth,"locus YHR013C, strain ard1, active compounds read low",0.98
same,normalized growth,"locus YHR027C, strain rpn1, active compounds read low",0.97
same,normalized growth,"locus YHR030C, strain SLT2, active compounds read low",0.965 and 0.916
same,normalized growth,"locus YHR079C, strain IRE1 (second series), active compounds read low",0.939
same,normalized growth,"locus YHR079C, strain IRE1, active compounds read low",0.93
same,normalized growth,"locus YHR094C, strain hxt1, active compounds read low",0.945
same,normalized growth,"locus YHR129C, strain ARP1, active compounds read low",0.972
same,normalized growth,"locus YHR142W, strain chs7, active compounds read low",0.991
same,normalized growth,"locus YHR200W, strain rpn10, active compounds read low",0.947
same,normalized growth,"locus YIL066C, strain RNR3, active compounds read low",1.01
same,normalized growth,"locus YIL073C, strain SPO22, active compounds read low",0.881
same,normalized growth,"locus YIL125W, strain kgd1, active compounds read low",0.939
same,normalized growth,"locus YIR030C, strain dcg1, active compounds read low",0.928
same,normalized growth,"locus YJL092W, strain hpr5, active compounds read low",0.97
same,normalized growth,"locus YJL095W, strain BCK1 (second series), active compounds read low",0.971
same,normalized growth,"locus YJL095W, strain BCK1, active compounds read low",1.01 and 0.962
same,normalized growth,"locus YJL115W, strain asf1, active compounds read low",0.966
same,normalized growth,"locus YJL129C, strain trk1, active compounds read low",0.924
same,normalized growth,"locus YJL134W, strain LCB3, active compounds read low",0.965
same,normalized growth,"locus YJL154C, strain vps35, active compounds read low",0.939
same,normalized growth,"locus YJL164C, strain tpk1, active compounds read low",0.974
same,normalized growth,"locus YJL166W, strain qcr8, active compounds read low",1
same,normalized growth,"locus YJL168C, strain set2, active compounds read low",0.953
same,normalized growth,"locus YJL187C, strain SWE1 (second series), active compounds read low",1
same,normalized growth,"locus YJR043C, strain POL32, active compounds read low",1.02
